Screening results as filed in PubChem.
pS6 MEF inh: Acumen qHTS Assay for Inhibitors of the mTORC1 Signaling Pathway in MEF (Tsc2-/-, p53-/-) Cells: Sytravon | Potency, µM (top dose mostly 38.3 µM), inactives show top-dose activity change, negative = inhibition, actives largely listed as inhibitors | AID 493208, 2011 | 0.78% of 44,000 active | Tsc2-/- p53-/- MEF, phospho-rpS6 immunofluorescence/PI, 24 h;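 further: potency means the concentration at half of the fitted maximal effect; plate controls were DMSO for no effect and rapamycin for full effect; nearly all actives have a fitted effect of over 50% in size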
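Read-out: phospho-S6 Alexa-488 intensity over PI intensity per well, scored as % active cells using thresholds from rapamycin (7.5 nM) and DMSO controls. Tsc2-/-, p53-/- MEFs exposed to compound for 24 h; PI cell count recorded as viability.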
HTT promoter inh: Primary qHTS for Identification of Small Molecule Inhibitors of Huntingtin Promoter Activity | HEK293 HTT promoter firefly luciferase reporter, 24 h | Potency, µM (top dose mostly 57.5 µM), inactives show at the top dose activity change, negative = inhibition, actives largely listed as inhibitors | 0.93% of 48,000 active; further: potency means the concentration at half of the fitted maximal effect; nearly all actives have a fitted effect of over 50% in size
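Luminescence was read after Dual-Glo reagent and a 10 min room-temperature incubation. Values were normalized to vehicle (0% activity) and zero RLU (-100% activity). Reporter HEK293 cells had been exposed to compounds (up to 57.5 uM final) for 24 h.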
FH mod: Identification of activators of human fumarate hydratase by quantitative high-throughput screening | Fumarate hydratase, mitochondrial (Homo sapiens), P07954 | FH coupled MDH/diaphorase resazurin fluorescence, 15 min | Potency, µM (doses to about 79.9 µM), for the others: at the highest dose activity change, negative = inhibition, hits mostly inhibitors | 0.22% of 54,000 active | AID 1347055, 2019; further: potency means the concentration at half of the fitted maximal effect; on the % scale 0 is the no-effect control and ±100 the full control effect; the screen sought activators but most active calls are inhibition curves; nearly all actives have a fitted effect of over 45% in size
HTT-AS act: Primary qHTS for Identification of Small Molecule Activators of Huntingtin-Antisense Promoter Activity. 0.24% of 48,000 active. HEK293 HTT-AS promoter firefly luciferase reporter, 24 h; response scale: percent change from vehicle, -100% = no light. Potency, µM (titrated, usually from 57.5 µM), for the others: at the highest dose activity change, positive = activation, usual class: activators; further: potency means the concentration at half of the fitted maximal effect; nearly all actives have a fitted effect of over 55% in size
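Luminescence was read after Dual-Glo reagent and a 10 min room-temperature incubation. Values were normalized to vehicle (0% activity) and zero RLU (-100% activity). Reporter HEK293 cells had been exposed to compounds (up to 57.5 uM final) for 24 h.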
S16 viability: Cell viability qHTS assay in S16 Pmp22-F2sN cells. S16 Pmp22-F2sN Schwann cells viability, CellTiter-Glo, 24 h. Potency, µM (doses to about 57.5 µM), for inactives: at the highest dose activity change, negative = cytotoxicity, most hits filed as cytotoxic. 0.48% of 43,000 active; further: potency means the concentration at half of the fitted maximal effect; on the % scale 0 is the no-effect control and ±100 the full control effect; nearly all actives have a fitted effect of over 65% in size
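Used to flag compounds lowering reporter output through toxicity, this quantitative HTS measures ATP-based CellTiter-Glo luminescence in S16 Pmp22-F2sN Schwann cells after 24 h compound exposure at 37C.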
PMP22 txn prim: Cell-based coincidence reporter assay to measure PMP22 gene transcription in S16 Pmp22-F2sN cells - Primary screen. S16 Pmp22-F2sN Schwann cells (luciferase reporters placed in the Pmp22 gene), FLuc/NLuc coincidence luminescence, 24 h. Potency, µM (doses to about 57.5 µM), for inactives: at the top dose activity change, negative = inhibition, usual class: inhibitors. 2% of 43,000 active; active means clear falling dose curves in both reporters; inconclusive means both reporters move, but less clearly or upward; inactive means either reporter flat; the % is the NLuc reporter signal; further: potency means the concentration at half of the fitted maximal effect; on the % scale 0 is the no-effect control and ±100 the full control effect
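Transcriptional readout in edited S16(c9) cells: two luciferases reported from the Pmp22 locus, measured in turn after 24 h compound incubation.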
NLuc saturating: Biochemical NLuc saturation counterscreen for small molecule modulators of PMP22 gene expression - Nano-Glo assay; shares compounds with PMP22 txn prim; Secreted NLuc enzyme (filtered S16 cell medium), Nano-Glo luminescence; Potency, µM (series often up to 57.5 µM), for the others: at the highest dose activity change, negative = inhibition, usual class: inhibitors; 4% of 690 active; further: potency means the concentration at half of the fitted maximal effect; on the % scale 0 is the no-effect control and ±100 the full control effect
NLuc Km counter: Biochemical coelenterazine-based NLuc counterscreen for small molecule modulators of PMP22 gene expression - Km assay; shares compounds with PMP22 txn prim; Potency, µM (top dose mostly 57.5 µM), without a hit: at the highest dose activity change, negative = inhibition, usual class: inhibitors; 5% of 690 active; secreted NLuc enzyme, coelenterazine luminescence, Km conditions; further: potency means the concentration at half of the fitted maximal effect; on the % scale 0 is the no-effect control and ±100 the full control effect
FLuc ctr PMP22: Biochemical FLuc counterscreen for small molecule modulators of PMP22 gene expression. Potency, µM (highest dose often 57.5 µM), inactives show at the highest dose activity, negative = inhibition, hits mostly inhibitors. 690 tested, under 10 active. purified P. pyralis FLuc, luminescence, 10 min. shares compounds with PMP22 txn prim. AID 1508640, 2021; further: % of control where 0% means no effect
Target sequence (P08659 whole entry, looked up): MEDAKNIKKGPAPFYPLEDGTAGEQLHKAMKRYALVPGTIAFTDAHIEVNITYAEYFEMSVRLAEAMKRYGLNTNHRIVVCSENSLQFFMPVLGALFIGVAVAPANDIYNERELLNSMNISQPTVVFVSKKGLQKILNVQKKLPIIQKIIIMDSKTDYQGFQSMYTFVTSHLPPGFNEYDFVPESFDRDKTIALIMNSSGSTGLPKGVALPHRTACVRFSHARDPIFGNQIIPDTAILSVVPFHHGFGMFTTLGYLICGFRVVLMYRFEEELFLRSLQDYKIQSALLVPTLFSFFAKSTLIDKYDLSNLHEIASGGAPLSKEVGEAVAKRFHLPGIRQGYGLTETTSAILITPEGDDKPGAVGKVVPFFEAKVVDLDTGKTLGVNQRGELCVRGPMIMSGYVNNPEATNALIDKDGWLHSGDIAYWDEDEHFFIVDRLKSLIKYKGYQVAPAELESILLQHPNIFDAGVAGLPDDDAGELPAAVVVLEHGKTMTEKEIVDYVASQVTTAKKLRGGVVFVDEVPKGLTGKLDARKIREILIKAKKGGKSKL
S16 viab conf: Cell viability qHTS assay in S16 Pmp22-F2sN cells - Confirmatory screen; 7% of 690 active; S16 Schwann cells viability, CellTiter-Glo ATP luminescence, 24 h; AID 1508641, 2021; Potency, µM (titrated, usually from 57.5 µM), for the others: top-dose activity change, negative = viability loss, usual class: cytotoxic; shares compounds with PMP22 txn prim; further: potency means the concentration at half of the fitted maximal effect; on the % scale 0 is the no-effect control and ±100 the full control effect
PMP22 txn conf: Cell-based coincidence reporter assay to measure PMP22 gene transcription in S16 Pmp22-F2sN cells - Confirmatory screen. shares compounds with PMP22 txn prim. S16 Schwann cells Pmp22-F2sN, dual luciferase, 24 h. Potency, µM (doses to about 57.5 µM), for inactives: top-dose activity change, negative = inhibition, hits mostly inhibitors. 22% of 690 active; active means clear falling dose curves in both reporters; inconclusive means both reporters move, but less clearly or upward; inactive means either reporter flat; the % is the FLuc reporter signal; further: potency means the concentration at half of the fitted maximal effect
Active calls of the source: *; ? = inconclusive; . = no result given; [ ] = dose if it differs, or a comment. In the library only some 3.3% were active in any assay of this set; here they are far more common. Unless noted, the call rests on the fitted dose curve; in most records, active means well fitted curve in the direction sought with a large enough effect; inconclusive means small, poorly fitted or top-dose-only effect, or another doubt; inactive means no such curve, though single readings can be large; an effect the other way counts as inactive or inconclusive.

SMILES	pS6 MEF inh	HTT promoter inh	FH mod	HTT-AS act	S16 viability	PMP22 txn prim	NLuc saturating	NLuc Km counter	FLuc ctr PMP22	S16 viab conf	PMP22 txn conf
Cc1cc(C)c(Nc2ncnc3c2cnn3C)c(C)c1	?	-25%	-15%	0%	?	?	-8%	-1%	4%	-13%	-5%
CC1=C(c2ccc(Cl)cc2)S(=O)(=O)NC1=NCc1ccc(C)cc1	3%	-12%	-3%	-3%	18%	2%	.	.	.	.	.
Cc1cccc(-n2ncc3c(Nc4c(C)cc(C)cc4C)ncnc32)c1	?	?	-27%	-23%	-18%	-29%	.	.	.	.	.
Cc1ccc(-n2ncc3c(NCCO)ncnc32)cc1Cl	9%	62%	-7%	?	?	?	.	.	.	.	.
COc1cc(NS(=O)(=O)c2cc(Br)cc3c2N(C(=O)C2CC2)CC3)cc(OC)c1	?	16µM*	-17%	-96%	-19%	3.6µM*	14µM*	?	0%	?	18µM*
Cc1cccc(-c2nnn3c2nc(NCCC(C)C)c2ccccc23)c1	-2%	-10%	3%	-5%	8%	13µM*	-2%	0%	-1%	16%	-1%
Cc1cc(C)cc(Nc2cc(C(=O)NCCCN(C)C3CCCCC3)c3ccccc3n2)c1	4.1µM*	?	-10%	-28%	?	8.9µM*	-5%	0%	?	17µM*	15µM*
CC(C)C1=CC2=CCC3[C@](C)(CCC[C@@]3(C)C(=O)O)C2CC1O (some centres undefined)	.	.	1%[53.3 µM]	.	.	.	.	.	.	.	.
Nc1nc(Cl)nc2c1ncn2[C@@H]1O[C@H](COP(=O)(O)OP(=O)(O)OP(=O)(O)O)C(O)[C@H]1O (some centres undefined)	.	.	-14%[53.3 µM]	.	.	.	.	.	.	.	.
CCOc1ccccc1NC(=O)C(=O)NCCc1sc(-c2cccc(F)c2)nc1C	2%	-12%	4%	-6%	22%	?	-15%	-1%	-1%	7%	?
CC(C)(C)c1ccc(S(=O)(=O)Nc2ccc(-n3ccnc3)cc2)cc1	.	.	-15%	.	.	.	.	.	.	.	.
CCOc1ccc(-c2nc(CSCC(=O)NCCc3ccccc3)c(C)o2)cc1	3%	7.1µM*	?	-50%	-29%	?	?	?	19µM*	-24%	-90%
C=C(C(=O)OC)C1C(O)CC2(C)C(O)CCC(=O)C2C1O (centres undefined)	.	.	6%	.	.	.	.	.	.	.	.
CC(CNC(=O)CCCn1c(=O)c2cccn2c2ccc(F)cc21)c1ccccc1 (centres undefined)	5%	-11%	-8%	-23%	-14%	19µM*	?	-7%	5%	-1%	?
CC1CC(=O)C2=C(O1)OC1(C)CCC3C(C)(C)C4OC4C(=O)C3(C)C1C2 (centres undefined)	.	.	0%[53.3 µM]	.	.	.	.	.	.	.	.
CCN1CCN(CCCNC(=O)c2ccc3c(c2)sc2nc(-c4ccc(C)cc4)cn23)CC1	9%	-14%	1%	-18%	?	9.5µM*	15µM*	?	6.9µM*	19µM*	17µM*
CCCN(CCC)C(=O)CSc1c2c(nc3ccc(Cl)cc13)CCCC2	-12%	-16%	-26%	-37%	27%	?	.	.	.	.	.
COc1ccc(C)cc1NC(=O)C(Cc1ccccc1)NS(=O)(=O)c1cccs1 (centres undefined)	0%	-7%	1%	-25%	3%	?	.	.	.	.	.
O=C(NCc1ccccc1-c1ccccc1C(=O)NCCc1ccccn1)OCc1ccccc1	.	.	0%	.	.	.	.	.	.	.	.
Cc1ccc(C)n1-c1nnc(N2CCCC(C(=O)NCc3cccc(F)c3)C2)s1 (centres undefined)	-10%	-18%	0%	-18%	-15%	15µM*	-6%	-13%	0%	-1%	?
CCS(=O)(=O)c1ncc(Cl)c(C(=O)NCc2ccccc2)n1	2.6µM*	?	-19%	-94%	?	8.4µM*	-7%	-20%	3%	15µM*	6.9µM*
COc1cc(NC(=O)CSc2nc(-c3ccccc3)no2)cc(OC)c1	3%	-18%	5%	-13%	-17%	-25%	.	.	.	.	.
COc1cc(CNCCSc2nnnn2C)cc(Cl)c1OCc1ccccc1	?	-21%	-5%	-27%	?	?	.	.	.	.	.
COc1ccc(OCC(=O)NCc2ccc3c(c2)CCN3C(=O)c2cccc(C)c2)cc1	?	?	-11%	-30%	-22%	20µM*	?	-19%	-21%	-13%	?
